The supplement of paper PMC8728848
This excerpt belongs to a sample that is enriched for the strongest signals.

What was measured:
Assay in all cases: glycan array binding signal (z-score within array); higher = stronger binding
Conditions in all cases: glycan notation: IUPAC condensed, linker removed
[1] = molecular target: Fuc(a1-2)Gal(b1-3)GlcNAc(b1-2)Man(a1-3)[Fuc(a1-2)Gal(b1-3)GlcNAc(b1-2)Man(a1-6)]Man(b1-4)GlcNAc(b1-4)[Fuc(a1-6)]GlcNAc
Procedure, shortened: (§1)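 Columns mapping to the same glycan were averaged after glycan names were converted to IUPAC-condensed notation. The data come from 3228 arrays in the Consortium for Functional Glycomics database, limited to those with an available protein sequence. Binding is reported as a within-array Z-score averaged across arrays of one protein sequence and across linkers.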

[2] = molecular target: Fuc(a1-2)Gal(b1-4)[Fuc(a1-3)]GlcNAc(b1-3)GalNAc
Procedure, shortened: as §1

[3] = molecular target: Fuc(a1-2)[GalNAc(a1-3)]Gal(b1-4)Glc
Procedure, shortened: as §1

[4] = molecular target: Fuc(a1-2)[GalNAc(a1-3)]Gal(b1-4)GlcNAc(b1-2)Man(a1-3)[Fuc(a1-2)[GalNAc(a1-3)]Gal(b1-4)GlcNAc(b1-2)Man(a1-6)]Man(b1-4)GlcNAc(b1-4)GlcNAc
Procedure, shortened: as §1

[5] = molecular target: Fuc(a1-2)[GalNAc(a1-3)]Gal(b1-4)GlcNAc(b1-3)Gal(b1-4)GlcNAc
Procedure, shortened: as §1

[6] = molecular target: Fuc(a1-2)[GalNAc(a1-3)]Gal(b1-4)GlcNAc(b1-3)Gal(b1-4)GlcNAc(b1-3)Gal(b1-4)GlcNAc
Procedure, shortened: as §1

[7] = molecular target: Fuc(a1-2)[GalNAc(a1-3)]Gal(b1-4)[Fuc(a1-3)]GlcNAc(b1-3)GalNAc
Procedure, shortened: as §1

[8] = molecular target: Fuc(a1-3)[Gal(b1-4)]GlcNAc(b1-6)[Gal(b1-3)GlcNAc(b1-3)]Gal(b1-4)Glc
Procedure, shortened: as §1

[9] = molecular target: Fuc(a1-3)[Gal(b1-4)]GlcNAc6S
Procedure, shortened: as §1

[10] = molecular target: Fuc(a1-4)GlcNAc
Procedure, shortened: as §1

[11] = molecular target: Gal(a1-3)Gal(b1-3)GlcNAc(b1-3)GalNAc
Procedure, shortened: as §1

[12] = molecular target: Gal(a1-3)GalNAc
Procedure, shortened: as §1

[13] = molecular target: Gal(b1-3)GalNAc(a1-3)[Fuc(a1-2)]Gal(b1-4)Glc
Procedure, shortened: as §1

[14] = molecular target: Gal(b1-3)[Fuc(a1-4)]GlcNAc(b1-2)Man(a1-3)[Gal(b1-3)[Fuc(a1-4)]GlcNAc(b1-2)Man(a1-6)]Man(b1-4)GlcNAc(b1-4)[Fuc(a1-6)]GlcNAc
Procedure, shortened: as §1

[15] = molecular target: Gal(b1-3)[Fuc(a1-4)]GlcNAc(b1-3)Gal(b1-3)[Fuc(a1-4)]GlcNAc
Procedure, shortened: as §1

[16] = molecular target: Gal(b1-4)GlcNAc(b1-2)Man(a1-3)Man(b1-4)GlcNAc(b1-4)GlcNAc
Procedure, shortened: as §1

[17] = molecular target: Gal3S(b1-3)GalNAc
Procedure, shortened: as §1

[18] = molecular target: Gal3S(b1-3)GlcNAc
Procedure, shortened: as §1

[19] = molecular target: Gal3S(b1-4)Glc6S
Procedure, shortened: as §1

[20] = molecular target: Gal3S(b1-4)GlcNAc
Procedure, shortened: as §1

[21] = molecular target: GalNAc(a1-3)GalNAc(b1-3)Gal(a1-4)Gal(b1-4)GlcNAc
Procedure, shortened: as §1

[22] = molecular target: Glc(a1-4)Glc
Procedure, shortened: as §1

[23] = molecular target: Glc(b1-4)Glc
Procedure, shortened: as §1

[24] = molecular target: GlcA(b1-3)GlcNAc
Procedure, shortened: as §1

[25] = molecular target: GlcNAc(b1-2)Man(a1-3)[GlcNAc(b1-2)Man(a1-6)]Man(b1-4)GlcNAc(b1-4)GlcNAc
Procedure, shortened: as §1

[26] = molecular target: GlcNAc(b1-2)[GlcNAc(b1-6)]Man(a1-6)[GlcNAc(b1-2)Man(a1-3)][GlcNAc(b1-4)]Man(b1-4)GlcNAc(b1-4)GlcNAc
Procedure, shortened: as §1

[27] = molecular target: GlcNAc(b1-3)Man
Procedure, shortened: as §1

[28] = molecular target: GlcNAc6S(b1-3)Gal(b1-4)GlcNAc
Procedure, shortened: as §1

[29] = molecular target: Man(a1-3)[Man(a1-6)]Man(a1-6)[Man(a1-3)]Man
Procedure, shortened: as §1

[30] = molecular target: Neu5Ac(a2-3)Gal(b1-3)[Neu5Ac(a2-6)]GalNAc
Procedure, shortened: as §1

B1: Gal 9 (Canis lupus) (protein)
chain: MAFSSSQPPYLSPGVPFSGKIQGGLQDGLKITINGTILYCNGTRFAVNFHSGHSDSDIAFHFNPRFEEGGYVVCNTKQKGSWGSEERKMQMPFQMGNPFELCFMVNSCDFKVTVNGSHFTQYSHRVPFHYVDTLSITGAVQLSYISFQSPGVWQSSSAPITQTVIHTVQTTPGQPFPNPIIPPTAYPTPTYPMPFFTSIPGGLYPSKSIIVSGTVLPGAKRFHINLRSGNDIAFHLNPRFNENTVVRNMQINNSWGSEERSLPRKMPFVQGQSFSVWIMCEGHCFKVAVDGEHLFEYYHRLKNLLAINNMEVAGDVQLTHVQT
glycan array binding signal (z-score) [1]: -0.285
glycan array binding signal (z-score) [2]: -0.26
glycan array binding signal (z-score) [3]: 2.88
glycan array binding signal (z-score) [4]: 9.39
glycan array binding signal (z-score) [5]: 5.36
glycan array binding signal (z-score) [6]: 2.68
glycan array binding signal (z-score) [7]: -0.288
glycan array binding signal (z-score) [8]: -0.156
glycan array binding signal (z-score) [9]: -0.337
glycan array binding signal (z-score) [10]: -0.346
glycan array binding signal (z-score) [11]: 0.104
glycan array binding signal (z-score) [12]: -0.296
glycan array binding signal (z-score) [13]: 3.45
glycan array binding signal (z-score) [14]: -0.287
glycan array binding signal (z-score) [15]: -0.315
glycan array binding signal (z-score) [16]: 0.09
glycan array binding signal (z-score) [17]: 5.93
glycan array binding signal (z-score) [18]: 0.396
glycan array binding signal (z-score) [19]: 3.83
glycan array binding signal (z-score) [20]: 0.222
glycan array binding signal (z-score) [21]: 3.04
glycan array binding signal (z-score) [22]: -0.327
glycan array binding signal (z-score) [23]: -0.311
glycan array binding signal (z-score) [24]: -0.341
glycan array binding signal (z-score) [25]: -0.332
glycan array binding signal (z-score) [26]: -0.338
glycan array binding signal (z-score) [27]: -0.347
glycan array binding signal (z-score) [28]: -0.104
glycan array binding signal (z-score) [29]: -0.346
glycan array binding signal (z-score) [30]: -0.055
